Calls of active or inactive are those of the source. Unless noted, the rule behind the calls is not given here.
What was measured:
[1] = system: Wnt5a (protein binding on small-molecule microarray); assay: small molecules binding Wnt5a protein – biophysical, small-molecule microarray, 635/667 nm fluorescence, primary screen (AID 1142); conditions: 635 nm fluorescence, higher = more signal;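 note: fluorescence read at 667 nm with signal to noise per printed feature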
[2] = ATP-based viability of Huh7 replicon cells – cell-based, CellTiter-Glo luminescence, basal, 48 h, cytotoxicity control for HCV replication inhibitor project, primary screen (AID 1143); conditions: higher = more signal, called active from +8 up or from −8 down;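 note: Huh7 hepatoma cells carrying a hepatitis C replication reporter with no stimulus; test concentration not given here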
[3] = Pseudomonas biofilm growth suppression – PAO1 strain, BacTiter-Glo luminescence, LB-PBS, primary screen (AID 1144); conditions: P. aeruginosa PAO1 biofilm, 12 h, higher = more signal
[4] = basal CRE-LacZ reporter activity in PC12 – cell-based, unstimulated, primary screen (AID 1145); conditions: no forskolin, luminescence, 4.5 h, higher = more signal, called active from +8 up or from −8 down
[5] = forskolin-driven CRE-LacZ activity in PC12 – cell-based, CRE-LacZ reporter, forskolin-stimulated, primary screen (AID 1146); conditions: luminescence, 4.5 h, higher = more signal, called active from +8 up or from −8 down;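 note: PC12 cells with 6xCRE LacZ reporter stimulated by forskolin 10 µM; beta-galactosidase reporter signal reflecting CREB driven transcription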
[6] = biological target: Streptavidin (Streptomyces avidinii) (UniProt P22629); assay: compounds binding control protein streptavidin – biophysical, small-molecule microarray, 635/667 nm fluorescence, artefact control for SMM compound annotation, primary screen (AID 1147); conditions: higher = more signal;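 note: signal reflects streptavidin binding to arrayed compounds as a control protein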
Sequence of Streptavidin (Streptomyces avidinii) (P22629 whole entry, looked up): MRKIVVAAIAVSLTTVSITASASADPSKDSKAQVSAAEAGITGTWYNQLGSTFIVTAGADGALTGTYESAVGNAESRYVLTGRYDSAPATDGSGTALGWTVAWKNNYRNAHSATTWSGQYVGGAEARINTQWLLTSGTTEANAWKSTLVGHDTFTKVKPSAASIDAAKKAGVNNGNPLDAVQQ

[7] = probe aInhba binding on compound microarray – biochemical, small-molecule microarray, 635/667 nm fluorescence, primary screen (AID 1148); conditions: higher = more signal;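 note: score merges 667nm spot fluorescence with signal-to-noise for antibody binding to printed compounds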
Torsin-1A (Homo sapiens) [8] = biological target: Torsin-1A (Homo sapiens) (UniProt O14656); assay: TOR1A wild-type binding on microarray – cell lysate, small-molecule microarray, lysate, 635/667 nm, primary screen (AID 1149); conditions: COS7 hTOR1A-WT lysate, 635 nm fluorescence, higher = more signal
Sequence of Torsin-1A (Homo sapiens) (O14656 whole entry, looked up): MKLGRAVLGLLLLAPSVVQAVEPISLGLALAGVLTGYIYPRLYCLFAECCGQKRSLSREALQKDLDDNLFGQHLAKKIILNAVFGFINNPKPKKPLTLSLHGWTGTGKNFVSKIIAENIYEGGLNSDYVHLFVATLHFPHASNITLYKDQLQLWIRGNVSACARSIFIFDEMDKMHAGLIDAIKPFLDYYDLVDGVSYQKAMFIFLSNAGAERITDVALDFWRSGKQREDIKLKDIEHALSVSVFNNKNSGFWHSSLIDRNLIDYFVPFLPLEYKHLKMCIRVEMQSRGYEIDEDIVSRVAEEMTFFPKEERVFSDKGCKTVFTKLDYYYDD

Torsin-1A (Homo sapiens) [9] = biological target: Torsin-1A (Homo sapiens) (UniProt O14656); assay: torsin A mutant lysate binding on microarrays – cell lysate, small-molecule microarray, COS7 lysate, 635/667 nm fluorescence, primary screen (AID 1150); conditions: COS7 hTOR1A mutant lysate, 635 nm fluorescence, higher = more signal;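 note: score pools 667 nm emission and signal to noise measuring lysate protein binding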
[10] = system: Sonic hedgehog protein (Shh); assay: Sonic hedgehog microarray binding compounds – biochemical, small-molecule microarray, 635/667 nm fluorescence, primary screen (AID 1151); conditions: 635 nm fluorescence, higher = more signal;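 note: Shh protein binding to compounds spotted on small-molecule microarray slides; score combines spot fluorescence intensity with signal-to-noise across triplicate slides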
[11] = optical density shifts of acrAB sulA E. coli – strain DRC41, OD650, 48 h, E. coli filamentation inducer project, primary screen (AID 1152); conditions: higher = more signal, called active from +8 up or from −8 down;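 note: E. coli MC1000 strain DRC41 lacking acrAB efflux pump and sulA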
[12] = probe aLefty1 binding on compound microarray – biochemical, small-molecule microarray, 635/667 nm fluorescence, primary screen (AID 1153); conditions: higher = more signal;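 note: score merges spot fluorescence with signal-to-noise ratio from the scanned slide images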
[13] = plasmodial surface anion channel blockers, osmotic lysis – cell-based, P. falciparum Indochina, OD700, 1 h, primary screen (AID 1154); conditions: P. falciparum Indochina infected RBC osmotic lysis, higher = more signal, called active from +8 up or from −8 down
[14] = plasmodial surface anion channel blockers, osmotic lysis – cell-based, P. falciparum Indochina, OD700, 2 h, primary screen (AID 1155);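 note: lysis reports solute entry through the parasite surface anion channel PSAC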; conditions: P. falciparum Indochina infected erythrocytes, higher = more signal, called active from +8 up or from −8 down
[15] = changes in parasitized red cell lysis, either direction – P. falciparum Indochina, OD700, 3 h, PSAC antagonist project, primary screen (AID 1156); conditions: P. falciparum-infected erythrocytes, osmotic lysis, higher = more signal, called active from +8 up or from −8 down
[16] = plasmodial surface anion channel blockers, osmotic lysis – cell-based, P. falciparum Indochina, OD700, 18 h, primary screen (AID 1157); conditions: P. falciparum Indochina infected erythrocytes, osmotic lysis OD700, 18 h; higher = more signal, called active from +8 up or from −8 down
[17] = S6 kinase pathway phospho-S6 level changes – cell-based, A549, cytoblot, luminescence, serum-stimulated, primary screen (AID 1158); conditions: 5 h, higher = more signal;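 note: serum-stimulated A549 lung adenocarcinoma cells; signal is phosphorylated S6 detected by cytoblot immunostaining with HRP secondary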
[18] = biological target: NADPH oxidase 2 (Homo sapiens) (UniProt P04839); assay: compounds shifting NOX2 Amplex Red fluorescence – cell-based, HEK293-NOX2, PMA-stimulated, NOX inhibitor project, primary screen (AID 1159); conditions: 45 min, higher = more signal, called active from +8 up or from −8 down; note: test concentration not given here
Sequence of NADPH oxidase 2 (Homo sapiens) (P04839 whole entry, looked up): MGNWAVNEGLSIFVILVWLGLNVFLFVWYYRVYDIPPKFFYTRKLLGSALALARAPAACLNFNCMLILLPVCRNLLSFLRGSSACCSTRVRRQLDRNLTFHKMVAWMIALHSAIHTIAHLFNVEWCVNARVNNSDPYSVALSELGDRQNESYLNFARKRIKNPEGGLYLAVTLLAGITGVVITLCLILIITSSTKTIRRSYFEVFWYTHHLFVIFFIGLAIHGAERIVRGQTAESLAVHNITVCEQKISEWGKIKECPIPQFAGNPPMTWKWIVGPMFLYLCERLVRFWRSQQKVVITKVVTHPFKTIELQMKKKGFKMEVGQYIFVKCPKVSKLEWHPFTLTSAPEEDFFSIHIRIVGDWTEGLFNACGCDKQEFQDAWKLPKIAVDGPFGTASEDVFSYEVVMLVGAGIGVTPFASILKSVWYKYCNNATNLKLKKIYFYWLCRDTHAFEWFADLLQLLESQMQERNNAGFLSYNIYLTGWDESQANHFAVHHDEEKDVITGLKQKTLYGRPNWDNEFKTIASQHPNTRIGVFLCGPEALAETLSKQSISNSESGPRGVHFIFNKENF

[19] = biological target: NADPH oxidase 4 (Homo sapiens) (UniProt Q9NPH5); assay: compounds shifting NOX4 Amplex Red fluorescence – cell-based, HEK293-NOX4, tetracycline-induced, NOX inhibitor project, primary screen (AID 1160); conditions: HEK293-NOX4, Amplex Red H2O2 fluorescence, 45 min; higher = more signal, called active from +8 up or from −8 down
Sequence of NADPH oxidase 4 (Homo sapiens) (Q9NPH5 whole entry, looked up): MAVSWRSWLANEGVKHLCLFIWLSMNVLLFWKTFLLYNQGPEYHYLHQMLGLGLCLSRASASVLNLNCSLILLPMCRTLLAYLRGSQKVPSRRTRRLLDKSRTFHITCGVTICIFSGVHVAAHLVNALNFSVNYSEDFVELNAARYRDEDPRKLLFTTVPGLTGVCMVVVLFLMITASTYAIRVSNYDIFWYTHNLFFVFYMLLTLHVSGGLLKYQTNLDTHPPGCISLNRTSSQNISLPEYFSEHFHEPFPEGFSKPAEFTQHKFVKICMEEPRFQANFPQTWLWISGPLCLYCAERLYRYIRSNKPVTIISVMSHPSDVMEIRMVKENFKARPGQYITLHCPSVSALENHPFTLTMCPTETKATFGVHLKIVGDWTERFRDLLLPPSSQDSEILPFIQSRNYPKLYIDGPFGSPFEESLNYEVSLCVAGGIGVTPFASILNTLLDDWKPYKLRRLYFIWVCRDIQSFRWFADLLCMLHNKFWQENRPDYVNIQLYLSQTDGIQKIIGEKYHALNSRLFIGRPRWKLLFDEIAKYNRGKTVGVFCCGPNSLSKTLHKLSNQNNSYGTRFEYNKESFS

[20] = biological target: NADPH oxidase 5 (Homo sapiens) (UniProt Q96PH1); assay: compounds shifting NOX5 Amplex Red fluorescence – cell-based, HEK293-NOX5, NOX inhibitor project, primary screen (AID 1161); conditions: HEK293-NOX5, ionomycin, 45 min, higher = more signal
Sequence of NADPH oxidase 5 (Homo sapiens) (Q96PH1 whole entry, looked up): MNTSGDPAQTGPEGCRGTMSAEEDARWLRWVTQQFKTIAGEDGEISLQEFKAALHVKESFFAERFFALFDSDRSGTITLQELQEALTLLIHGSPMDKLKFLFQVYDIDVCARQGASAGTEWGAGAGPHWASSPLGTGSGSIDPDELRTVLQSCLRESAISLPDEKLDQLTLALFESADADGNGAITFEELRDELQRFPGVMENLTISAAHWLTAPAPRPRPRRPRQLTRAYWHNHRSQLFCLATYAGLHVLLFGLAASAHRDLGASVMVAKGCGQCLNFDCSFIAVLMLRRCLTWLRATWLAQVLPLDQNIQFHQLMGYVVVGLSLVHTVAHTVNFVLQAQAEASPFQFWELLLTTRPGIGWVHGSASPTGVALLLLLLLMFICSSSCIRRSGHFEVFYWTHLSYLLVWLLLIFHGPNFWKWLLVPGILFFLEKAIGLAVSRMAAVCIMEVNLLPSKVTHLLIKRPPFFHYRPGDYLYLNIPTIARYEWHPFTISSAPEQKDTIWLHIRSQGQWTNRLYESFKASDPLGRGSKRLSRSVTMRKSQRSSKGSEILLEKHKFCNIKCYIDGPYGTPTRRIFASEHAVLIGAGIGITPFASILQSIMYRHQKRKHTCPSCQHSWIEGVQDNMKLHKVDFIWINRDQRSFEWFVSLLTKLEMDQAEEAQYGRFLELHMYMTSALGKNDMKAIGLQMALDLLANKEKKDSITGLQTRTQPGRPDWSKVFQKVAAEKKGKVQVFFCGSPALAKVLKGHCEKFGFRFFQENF

Structure (SMILES)	composite z-score [1]	z-score [2]	z-score [3]	z-score [4]	z-score [5]	composite z-score [6]	composite z-score [7]	composite z-score (Torsin-1A (Homo sapiens) [8])	composite z-score (Torsin-1A (Homo sapiens) [9])	composite z-score [10]	z-score [11]	composite z-score [12]	z-score [13]	z-score [14]	z-score [15]	z-score [16]	z-score [17]	z-score [18]	z-score [19]	z-score [20]
CC(=O)OC[C@H]1O[C@@H](ON=C(C)CCN2CCCCc3nc(C)c(C)cc32)[C@H](OC(C)=O)[C@@H](OC(C)=O)[C@@H]1OC(C)=O	0.752	-2.39 (inactive)	0.0375 (inactive)	2.32 (inactive)	-0.494 (inactive)	-0.452	0.144	0.987	1.12	1.64	-0.998 (inactive)	-0.0601	-0.323 (inactive)	-0.558 (inactive)	1.16 (inactive)	-1.5 (inactive)	0.314	-1.31 (inactive)	-1.24 (inactive)	-2.54
CO[C@@H]1COC(=O)[C@@H]2CCCN2C(=O)[C@@H](C)COC(=O)CCC[C@H]1C	-0.0105	-0.848 (inactive)	-0.506 (inactive)	0.355 (inactive)	-0.269 (inactive)	1.21	-0.153	1.21	0.241	1.18	-0.476 (inactive)	-0.241	-0.238 (inactive)	-1.48 (inactive)	-0.0716 (inactive)	-2.21 (inactive)	2.43	-0.634 (inactive)	0.0989 (inactive)	0.43
CC(C)=NOC[C@@H](O)[C@H]1O[C@@H]2OC(C)(C)O[C@@H]2[C@H]1O	-0.297	0.605 (inactive)	0.503 (inactive)	-0.473 (inactive)	-0.476 (inactive)	1.23	0.333	1.34	0.0837	0.785	0.269 (inactive)	-0.0501	0.0289 (inactive)	0.0612 (inactive)	-0.0091 (inactive)	0.269 (inactive)	0.0226	-0.162 (inactive)	-0.514 (inactive)	0.0874
CCc1cc2c(nc1CC)CCN(CCC(C)=NO[C@@H]1O[C@H](COC(C)=O)[C@@H](OC(C)=O)[C@H](OC(C)=O)[C@H]1OC(C)=O)C2	0.503	-1.9 (inactive)	-1.19 (inactive)	4.05 (inactive)	-0.26 (inactive)	0.963	-0.089	0.439	0.495	1.88	-1.13 (inactive)	-0.0929	-0.451 (inactive)	-1.01 (inactive)	1.42 (inactive)	-1.67 (inactive)	1.83	0.0419 (inactive)	0.47 (inactive)	1.03
CC1(C)O[C@H]2O[C@H]([C@H](O)CON=C3[C@H]4CCn5c(=O)n(-c6ccccc6)c(=O)n5[C@H]4[C@H](O)[C@@H]4O[C@H]34)[C@H](O)[C@H]2O1	0.0179	-0.279 (inactive)	-0.295 (inactive)	0.494 (inactive)	0.771 (inactive)	0.0676	-0.154	0.43	-0.0174	-0.217	-0.169 (inactive)	-0.0375	0.246 (inactive)	0.282 (inactive)	0.267 (inactive)	0.343 (inactive)	-0.693	0.197 (inactive)	0.0828 (inactive)	-0.47
CCOC(=O)CCN1C(=O)[C@H]2[C@H]3[C@H](O)[C@H](O)CC(=NOCC(C)C)[C@@H]3CC[C@H]2C1=O	0.0707	-1.76 (inactive)	-0.123 (inactive)	0.424 (inactive)	-0.209 (inactive)	-0.483	-0.0986	2.79	2.77	1.1	-0.214 (inactive)	-0.0051	6.67 (inactive)	0.232 (inactive)	-0.0758 (inactive)	0.134 (inactive)	-0.651	0.913 (inactive)	0.783 (inactive)	0.295
C=CC[C@@H]1C=C[C@H](ON=C(C)CCN2CCCc3nc(C)c(C)cc32)[C@@H](CO)O1	0.621	-0.686 (inactive)	-0.0889 (inactive)	-0.0824 (inactive)	-0.299 (inactive)	0.182	0.528	2.17	2.07	1.66	0.579 (inactive)	0.97	3.7 (inactive)	0.327 (inactive)	0.206 (inactive)	0.562 (inactive)	-1.04	-0.297 (inactive)	-0.0344 (inactive)	-0.473
C[C@]12CCC3c4ccc(OCC5CO5)cc4CCC3C1CC[C@@H]2O (stereo not given in full)	0.201	-1.78 (inactive)	-0.168 (inactive)	2.75 (inactive)	0.806 (inactive)	0.699	0.0561	0.114	0.241	-0.0357	-0.186 (inactive)	-0.0011	24.3 (active)	7.31 (inactive)	0.269 (inactive)	0.663 (inactive)	0.25	1.44 (inactive)	-1.42 (inactive)	-1.74
O=C1C[C@@H](O)[C@@H](O)[C@@H]2[C@@H]3C(=O)N(Cc4ccccc4)C(=O)[C@@H]3CC[C@H]12	0.0217	-0.3 (inactive)	-0.473 (inactive)	-0.293 (inactive)	-0.497 (inactive)	0.636	-0.0719	0.176	0.37	0.718	-0.675 (inactive)	-0.147	1.56 (inactive)	0.586 (inactive)	0.215 (inactive)	0.526 (inactive)	-0.254	2.31 (inactive)	-0.79 (inactive)	0.127
